Bioassay records from PubChem BioAssay.
This is a sample that favours compounds with a hit; in the whole collection about 3.6% have one here.
APOBEC3G inh = blocks human APOBEC3G single-stranded DNA deamination; recombinant A3G, ssDNA deamination FAM/TAMRA fluorescence; inhibition, % at 20 µM; actives 0.28% (n = 330,000); AID 493012;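 active means inhibition of at least 40% at 20 µM, with no more than 30% in the related APOBEC3A deaminase screen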;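 further: plate controls were DMSO wells with A3G for no effect and wells lacking A3G enzyme for full effect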
Target sequence (Q9HC16 whole entry, looked up): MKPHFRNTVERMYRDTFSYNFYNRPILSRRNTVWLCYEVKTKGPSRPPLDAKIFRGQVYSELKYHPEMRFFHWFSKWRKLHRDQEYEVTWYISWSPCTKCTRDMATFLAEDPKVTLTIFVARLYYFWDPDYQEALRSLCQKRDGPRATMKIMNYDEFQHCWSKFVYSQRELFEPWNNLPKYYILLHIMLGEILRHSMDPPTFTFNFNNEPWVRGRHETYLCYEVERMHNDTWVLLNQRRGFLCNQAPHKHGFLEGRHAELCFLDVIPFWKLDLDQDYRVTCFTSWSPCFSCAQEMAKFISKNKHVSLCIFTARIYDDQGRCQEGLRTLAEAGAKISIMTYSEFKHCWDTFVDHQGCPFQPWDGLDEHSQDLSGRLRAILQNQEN
esBAF inh = inhibitors of esBAF chromatin remodeling in mouse ES cells; Bmi1-luciferase knock-in reporter, 24 h; 100% = twice the neutral-well signal; reporter increase, % at 12.5 µM; actives 2% (n = 350,000); in the data active means activation above about 40%; inconclusive means no clear call, values can overlap the other calls;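 further: 0% = median of the plate's neutral control wells and 100% = double that signal; a rise in the Bmi1 reporter signal indicates esBAF inhibition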
MITF act = activators of MITF-driven TRPM1 promoter activity in SK-MEL-5 cells; SK-MEL-5 TRPM1-promoter luciferase, 24 h; % of positive control, neutral wells = 0; activation, % at 12.5 µM; actives 0.75% (n = 300,000); AID 588334;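 active means mean activation of at least 80% with every replicate also reaching 80%; inconclusive means mean reaches 80% but some replicate falls short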;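 further: 0% = neutral control wells and 100% = parthenolide positive control wells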
PHOSPHO1 inh = PHOSPHO1 (human) inhibition | recombinant PHOSPHO1, absorbance phosphatase assay | inhibition, % at 13.3 µM | Q8TCT1 | actives 1.1% (n = 290,000); in the data active means inhibition above about 60%
A3A deaminase = human APOBEC3A DNA deaminase inhibition. P31941. recombinant A3A, FAM/TAMRA ssDNA deamination fluorescence. actives 0.41% (n = 330,000). inhibition, % at 20 µM;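 active means at least 40% inhibition at 20 µM here, with at most 30% in a related deaminase screen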;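 further: plate controls were A3A with DMSO for no effect and wells lacking A3A enzyme for full effect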
Target sequence (P31941 whole entry, looked up): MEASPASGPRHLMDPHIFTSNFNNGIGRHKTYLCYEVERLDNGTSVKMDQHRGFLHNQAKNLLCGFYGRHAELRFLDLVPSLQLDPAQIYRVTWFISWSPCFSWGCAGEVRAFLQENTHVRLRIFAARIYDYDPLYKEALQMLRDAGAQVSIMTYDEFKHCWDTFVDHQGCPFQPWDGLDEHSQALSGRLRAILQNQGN
Wnt act = Wnt/beta-catenin pathway activation. Wnt/beta-catenin reporter cell assay, activator, plate reader. activation, % at 9.35 µM. actives 1.2% (n = 300,000); in the data active means activation above about 30%, passing the limit was not always enough; inconclusive means no clear call, values can overlap the other calls;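 further: 0% = neutral control wells and 100% = positive control wells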
* = called active by the depositor; ? = inconclusive; nt = not tested or not shown.

SMILES	APOBEC3G inh	esBAF inh	MITF act	PHOSPHO1 inh	A3A deaminase	Wnt act
O=C(O)c1ccc(-c2noc(-c3ccc(F)cc3)n2)cc1	-6	11	4	nt	14	4
COc1ccc(NC(=O)Nc2ccc3c(c2)CC(=O)N([C@@H](C)CO)C[C@@H](C)[C@@H](CN(C)C(=O)Nc2ccc(F)cc2)O3)cc1	nt	-4	nt	nt	nt	nt
COc1ccc2c(c1)c(C(C)=O)c(C)n2C	-8	-13	7	32	4	22
Cc1ccc(/C=C2\OC(=O)c3ccccc32)cc1	-6	73*	32	30	0	22
Cc1ccc(-c2nn(-c3ccccc3)cc2/C=N/O)cc1	-7	14	92*	1	-3	3
O=C(C[C@@H]1CC[C@@H]2[C@H](COC[C@@H](O)CN2S(=O)(=O)c2ccc(F)cc2)O1)N[C@H]1CCN(Cc2ccccc2)C1	nt	-3	nt	nt	nt	nt
C=C(C)C1CC=C(C)/C(=N/NC(=O)c2cccc([N+](=O)[O-])c2)C1 (stereo not given)	-9	0	2	-9	1	-3
Nc1ccc(N=Nc2ccccc2)c(N)n1	-1	30	94*	16	-1	13
CCC(=O)Nc1ccc2c(c1)C(=O)N(C)[C@H]1CC[C@H](CC(=O)N[C@H](C)c3ccccc3)O[C@H]1CO2	nt	1	nt	nt	nt	nt
CCCCn1cnc2cc(NCc3cccc(OC)c3O)ccc21	-6	27	21	-1	-4	3
CO[C@@H]1CN(C)C(=O)c2ccc(NC(=O)C3CC3)cc2OC[C@@H](C)NC[C@H]1C	nt	1	nt	nt	nt	nt
Oc1ccc(-c2cnc3ccccc3n2)cc1	-9	nt	?	nt	-4	53*
O=C(CNC(=O)c1ccccc1)N=Nc1c(O)[nH]c2ccc(Br)cc12	-1	-3	-6	-5	-3	-1
CCOC(=O)c1cccc(-c2c(-c3ccccc3)ncc3cc(OC)c(OC)cc23)c1	-9	67*	97*	nt	-3	-1
CC(=O)c1ccc(S(=O)(=O)N(Cc2cc3cc4c(cc3[nH]c2=O)OCCO4)CC2CCCO2)cc1 (stereo not given)	-3	46*	49	-10	-3	10
Cc1ccc(C(=O)COC(=O)c2cccc(O)c2)s1	-7	62*	54	nt	-1	40*
O=C(C[C@H]1CC[C@@H]2[C@H](COC[C@@H](O)CN2Cc2cccc(Cl)c2)O1)NCC1CCCCC1	nt	1	nt	nt	nt	nt
COc1ccc(-n2cc(-c3ccc(Cl)cc3)[nH]c2=S)cc1	-5	nt	13	60*	-5	17
Clc1ccccc1N=C1NN=C(c2cccs2)CS1	-2	66*	46	-33	3	-1
O=[N+]([O-])c1ccccc1N/N=C/c1ccc2c(c1)OCO2	0	-14	22	29	-2	53*
Cc1noc(C)c1S(=O)(=O)N(C)C[C@H]1OCCCC[C@H](C)Oc2ccc(N(C)C)cc2C(=O)N([C@H](C)CO)C[C@@H]1C	nt	-3	nt	nt	nt	nt
Cc1cc(=O)oc2cc(NC(=O)c3ccccc3C(=O)O)ccc12	-7	-5	2	nt	-3	0
C[C@@H]1CCCCO[C@@H](CN(C)C(=O)NC2CCCCC2)[C@H](C)CN([C@H](C)CO)C(=O)c2cc(NC(=O)CCCN(C)C)ccc2O1	nt	8	nt	nt	nt	nt
O=[N+]([O-])c1ccc(N/N=C/c2ccc[nH]2)cc1	nt	nt	10	90*	nt	-12
CCOc1ccc(/C=N/N(C)c2ccccc2)cc1OC	-7	86*	109*	16	-1	nt
SMILES	APOBEC3G inh	esBAF inh	MITF act	PHOSPHO1 inh	A3A deaminase	Wnt act
C[C@H](CO)N1C[C@H](C)[C@@H](CN(C)S(=O)(=O)c2cccs2)Oc2c(NS(=O)(=O)c3cn(C)cn3)cccc2C1=O	-3	0	11	nt	1	47*
O=C(COc1cc(F)ccc1[N+](=O)[O-])Nc1ccc2c(c1)OCO2	-4	57*	65	nt	-2	22
COc1ccc(S(=O)(=O)Nc2ccc3c(c2)C(=O)N([C@H](C)CO)C[C@@H](C)[C@@H](CN(C)C(=O)Nc2ccc(F)cc2)O3)cc1	nt	-3	nt	nt	nt	nt
O=C(CSc1nnc(-c2cccs2)o1)c1cccs1	-1	104*	?	19	1	nt
Cc1ccc(-n2nc3ccc(NC(=O)C(C)C)cc3n2)cc1	-7	100*	111*	50	0	-4
CC(C)(C)Nc1nc2cc([N+](=O)[O-])ccc2o1	7	9	13	42	1	1
C[C@@H]1CN([C@H](C)CO)C(=O)c2ccccc2-c2ccccc2CO[C@H]1CN(C)C(=O)CCN(C)C	nt	-2	nt	nt	nt	nt
CCOC(=O)CC(=O)CSc1ccc2nnc(-c3ccc(C)cc3)n2n1	-7	-6	-11	68*	10	nt
FC(F)(F)c1cccc(CNC(=S)Nc2ccccc2)c1	-2	nt	4	62*	2	0
NC(=O)NC(=O)COC(=O)c1ccc2noc(-c3ccccc3)c2c1	-8	68*	37	22	-4	1
COC(=O)c1c(-c2ccc(OC)cc2)sc2cc(OC)c(OC)cc12	-3	2	13	nt	4	2
C[C@@H]1CCCCO[C@@H](CN(C)C(=O)Nc2cccc3ccccc23)[C@@H](C)CN([C@H](C)CO)C(=O)c2cc(NC(=O)Nc3ccc(C(F)(F)F)cc3)ccc2O1	nt	3	nt	nt	nt	nt
COc1ccc(NC(=O)N(C)C[C@@H]2Oc3ccc(NC(=O)Nc4cccc5ccccc45)cc3C(=O)N([C@H](C)CO)C[C@@H]2C)cc1	nt	7	nt	nt	nt	nt
CCCNC(=O)C[C@@H]1CC[C@@H]2[C@H](COC[C@@H](O)CN2C(=O)Nc2c(C)noc2C)O1	nt	4	nt	nt	nt	nt
CC(=O)Nc1nc(COc2ccccc2)cs1	-8	10	73	12	3	nt
C[C@H](CO)N1C[C@H](C)[C@H](CN(C)S(=O)(=O)c2ccc(F)cc2)Oc2ccc(NC(=O)C3CCCCC3)cc2CC1=O	nt	4	nt	nt	nt	nt
COc1ccc(-c2coc3cc(O)cc(O)c3c2=O)cc1	-5	46*	97*	1	-1	55*
C[C@H](CO)N1C[C@H](C)[C@@H](CN(C)C(=O)c2cccnc2)Oc2cc(C#CC3CC3)ccc2S1(=O)=O	nt	10	nt	nt	nt	nt
CNC(=O)c1ccc(-c2nc(-c3ccccc3)cs2)cc1	-2	52*	74	38	1	10
COc1ccc2oc(C(=O)c3ccccc3)c(N)c2c1	-4	nt	nt	28	-3	74*
Cc1noc(C)c1S(=O)(=O)Nc1ccc2c(c1)C(=O)N([C@H](C)CO)C[C@H](C)[C@@H](CN(C)C(=O)C1CCCCC1)OCCCC[C@@H](C)O2	nt	-3	nt	nt	nt	nt
S=c1[nH]ncn1/N=C/c1cccc(Oc2ccccc2)c1	3	8	6	97*	-6	2
